Most compounds without a hit are left out; they make up all but 3.9% or so of the library.
AHR activator = activators of human aryl hydrocarbon receptor; P35869; activation, % at 5 µM; AHR-responsive luciferase reporter cells, luminescence; actives 2.5% (n = 320,000); in the data active = activation above about 47%;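 also: 0% = vehicle wells and 100% = reference agonist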
PLCb3 inh = blocks human PLC-beta3 enzyme activity | AID 720704 | inhibition, % at 12.2 µM | Purified PLC-beta3, fluorogenic substrate, fluorescence | Q01970 | actives 0.18% (n = 370,000); in the data active = inhibition above about 11%;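 also: 0% = median of compound wells on plate and 100% = full blocker control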
CR mimetic SO = lowers age-related superoxide in aged yeast cells; superoxide response (% of plate mean), % at 10 µM; S. cerevisiae aged cells, superoxide DHE fluorescence; stronger effect = lower value; actives 0.18% (n = 330,000);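 active = superoxide response under a set limit, about three screen SD below normal, cut at about 65% in these data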;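 also: yeast aged for seven days with compound at 30 °C before DHE staining; 100% = average MFI of all compound-treated wells on the plate with controls excluded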
HIF act = HIF pathway transcriptional activation; actives 0.32% (n = 300,000); U2OS HRE-luciferase reporter, luminescence; normalized: DMSO 0%, desferrioxamine 100%; AID 1910; activation, % at 7.5 µM (by protocol);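 active = mean activation of at least 10% of the iron chelator positive control signal, with at least half of replicates also reaching 10%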
sPLA2-III inh = Blocks human group III sPLA2 activity. Q9NZ20. QFRET BODIPY PC-A2 liposome hydrolysis, fluorescence. inhibition, % at 12.2 µM. actives 0.56% (n = 370,000). AID 743126;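 active = inhibition above mean plus 3 SD of compounds lying within the high and low control bounds, cut at about 19% in these data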;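 also: 0% = median of test compound wells and 100% = no enzyme DMSO wells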
PLCg1 inh = blocks human PLC-gamma1 enzyme activity; P19174; AID 720700; purified PLC-gamma1, fluorogenic substrate, fluorescence; inhibition, % at 12.2 µM; actives 0.84% (n = 370,000); in the data active = inhibition above about 9.5%
* hit, by the source's call; i = inactive; . = not tested or not shown.

SMILES | AHR activator | PLCb3 inh | CR mimetic SO | HIF act | sPLA2-III inh | PLCg1 inh
O=C(CSc1nc2ccccc2n1CCc1ccccc1)N1CCOCC1 | -3.0 | 0.0 | 82.0 | 0.7 | 6.3 | -1.9
CC1(C(=O)NS(=O)(=O)c2ccc(F)cc2F)CCN1C(=O)C1CCCCC1 (configuration not stated) | . | -15.3 | . | . | 8.8 | 0.5
CCCCCNc1nc(NCCCO)c(C#N)c2c1CN(C)CC2 | 58.3* | i | 98.4 | 0.5 | -5.3 | i
Nc1[nH]c2cc(C(F)(F)F)ccc2c1C(=O)N1CCN(CCc2ccccc2)CC1 | . | -13.8 | . | . | -17.5 | -9.6
C#CCSc1nnc(-c2c[nH]c3ccccc23)n1C | 48.8* | 5.4 | 119.5 | 0.4 | 1.6 | 1.7
Cc1cccc(NC(=S)N=Nc2c(O)n(CN3CCOCC3)c3ccccc23)c1C | 54.5* | 3.5 | 110.7 | -0.1 | 22.6* | 6.5
CCCCn1c(SCC(=O)c2ccc(OCC)cc2)nc2cc(S(N)(=O)=O)ccc21 | 48.4* | -0.1 | 105.1 | 0.4 | -27.4 | -1.8
CC(NC(=O)CNC(=O)c1ccccc1F)c1ccc(-n2ccnc2)cc1 (configuration not stated) | -0.6 | -3.7 | 105.3 | . | 8.9 | 2.8
CCCc1ccc(OCc2ccc(C(=O)Nc3cccc(C)n3)o2)c(OC)c1 | 59.8* | -3.9 | 98.8 | 0.0 | 0.3 | -4.0
C1=C(c2ccccc2)CCN(c2nc3ccccc3n3cnnc23)C1 | 78.7* | -8.2 | 109.3 | 0.6 | -0.1 | -8.4
O=C(O)CCn1c2ccccc2c2nc3ccccc3nc21 | 60.0* | -292.9 | 124.8 | -18.4 | 12.3 | -233.2
Cc1ccccc1Cn1cc(COC(=O)NCC(C)C)nn1 | . | 2.1 | . | . | 1.8 | 2.7
Cc1cc(C)nc(SCC(=O)N/N=C\c2sccc2C)n1 | 63.0* | 1.2 | 92.9 | -0.3 | -2.9 | -2.5
COCC1CCN(C(=O)CCc2nnc(C3(c4ccc(Cl)cc4)CCC3)o2)CC1 | -0.1 | 2.0 | 97.6 | 0.7 | 4.3 | 11.6*
CC(=O)C1(C(=O)Nc2cc(C)cc(C)c2)CC(c2ccccn2)=NO1 (configuration not stated) | . | -3.8 | . | . | 12.0 | -3.6
Cc1nc(NC(N)=S)sc1C(=O)Nc1ccccc1 | 105.3* | -0.2 | 106.0 | -0.1 | 1.8 | 0.3
O=C(NCCCc1ccccc1)OC1CC2CC1[C@H]1CCCCN1C2 (some centres not stated) | . | 1.9 | . | . | 3.2 | -0.7
CCOC(=O)c1c(C)oc2ccc(OS(C)(=O)=O)cc12 | 2.0 | 4.2 | 104.0 | 1.0 | 7.2 | 7.7
CN(C(=O)c1cccnc1)c1nnc(-c2ccccn2)s1 | 53.8* | -9.7 | 103.2 | 2.0 | 6.5 | -9.1
CC(=O)c1c(C)oc2c1cc(O)c1ccccc12 | 20.2 | -9.3 | 96.6 | 0.7 | 5.8 | 0.1
Cc1ccc2nc(SCC(=O)NNC(=O)c3ccccc3)[nH]c2c1 | 51.8* | -3.9 | 100.8 | -0.1 | 2.6 | -2.7
CC(=O)c1ccc2c(c1)C1C=CCC1C(C(=O)O)N2 (configuration not stated) | . | -9.4 | . | . | -11.4 | 12.2*
O=S1(=O)c2c(NCc3ccco3)cccc2Oc2ccccc2CN1Cc1cn(Cc2ccccc2C(F)(F)F)nn1 | . | -48.5 | . | . | -7.4 | -32.5
Clc1cc(Cl)cc(Nc2ncnc(-n3cccc3)n2)c1 | 54.1* | -4.7 | 85.5 | -0.3 | 7.5 | 2.9
Cc1cccc2cc(CN(CC3CCCO3)C(=O)NC3CCCCC3)c(=O)[nH]c12 (configuration not stated) | 1.2 | 2.4 | 91.3 | -0.2 | 2.7 | 9.7*
SMILES | AHR activator | PLCb3 inh | CR mimetic SO | HIF act | sPLA2-III inh | PLCg1 inh
CCOC(=O)N1CCN(S(=O)(=O)c2ccc(C(=O)Nc3nnc(CSC)o3)cc2)CC1 | 3.5 | 0.5 | 97.2 | -2.0 | -8.3 | 0.2
CCN(CC)C(=O)CC[C@H]1CC[C@]2(CCCN(C(=O)c3cccnc3)C2)O1 | . | 0.1 | . | . | 2.1 | -1.7
CC(C)C[C@H](NC1(C(=O)NC2CCCCC2)CCN(C)CC1)C(=O)NCC(c1ccccc1)c1ccccc1 | . | 3.9 | . | . | 1.7 | 4.6
CN1CCN(C(=O)c2cc3cc(F)ccc3[nH]2)CC1 | . | 0.3 | 101.5 | 1.0 | 3.0 | -0.4
O=C(Nc1nccs1)c1cc(N2CCOCC2)nc2ccccc12 | 76.1* | i | 100.7 | -0.1 | -8.2 | i
Cc1nnc(-c2ccccc2)nc1N(C)C | 15.0 | -4.8 | 75.7 | 701.5* | 0.6 | 2.2
CC(C)C1COC(c2cccc3ccccc23)=N1 (configuration not stated) | 30.5 | 3.1 | 109.4 | 5.0 | 9.8 | 8.1
Clc1ccc(/C=N/Nc2ncnc3ccccc23)cc1Cl | 57.9* | -8.8 | 104.2 | 2.3 | -5.8 | -12.3
Cc1nnc(NC(=O)C2CC(=O)N(C(C)c3ccccc3)C2)s1 (configuration not stated) | 1.4 | -3.7 | 123.8 | -0.1 | 9.9 | -0.5
O=C(COC(=O)Cc1ccc(S(=O)(=O)N2CCCCC2)s1)Nc1ccc2c(c1)OCO2 | 6.3 | -10.9 | 97.8 | 24.5* | -25.2 | -7.2
C[C@H]1CN([C@@H](C)CO)C(=O)CCCn2nncc2CO[C@H]1CN(C)C(=O)C1CCCCC1 | . | 2.8 | . | . | 6.7 | 2.5
O=C(COc1ccc(F)cc1)Nc1ccccc1N1CCOCC1 | 0.2 | -2.7 | 100.4 | -0.4 | -2.0 | 3.4
CC(=O)Nc1ccc2c(c1)CCCC2=O | -0.5 | -5.7 | 93.4 | 9.6* | 9.4 | 1.9
CCC1CCCCN1C(=O)COc1ccc2c(c1)OCO2 (configuration not stated) | 48.4* | -0.8 | 102.4 | 0.0 | 4.5 | 1.4
Cc1ccc2nc(SCC(=O)NCc3cccs3)[nH]c2c1 | 48.9* | -6.2 | 96.7 | -0.2 | -2.4 | -2.8
Cc1cc(NS(=O)(=O)c2ccc(Nc3nc(-c4ccc(O)cc4)cs3)cc2)no1 | 60.1* | -8.9 | 105.5 | 0.2 | -42.1 | 1.4
CC(NC(=O)c1c(N)[nH]c(C(=O)c2ccccc2)c1-c1ccccc1Br)c1cccc2ccccc12 (configuration not stated) | . | -8.8 | . | . | -1.9 | -6.7
COc1ccc2cc3c(N)nn(C(=O)Cc4c[nH]c5ccccc45)c3nc2c1 | 38.1 | -71.6 | 101.3 | 14.2* | -77.0 | -40.3
CCN1Cc2nnn(Cc3ccccc3)c2-c2cc(F)ccc2S1(=O)=O | . | 0.2 | . | . | 2.4 | -1.5
COC(=O)[C@H](Cc1ccccc1)N1CC(N2CCCC2)CS1(=O)=O (some centres not stated) | . | 0.7 | . | . | 7.4 | -0.2
COc1cc(OC)cc(C(=O)NCC2CCCN(C(=O)c3csc(C(C)C)n3)C2)c1 (configuration not stated) | . | -4.8 | 98.0 | -0.3 | 0.0 | 2.7
O=C(NC(c1ccc(Cl)cc1)c1ccsc1)C1CCN(Cc2ccc(Oc3ccccc3)cc2)CC1 (configuration not stated) | . | 0.8 | . | . | -3.9 | -0.5
O=C(Nc1nc2ccccc2s1)Nc1ccc(F)cc1F | 70.9* | -6.6 | 96.9 | 5.3 | 2.2 | -0.5
COc1cc(Cn2cc([C@]34C[C@H]5C(=O)N(C)CC(=O)N5[C@H]3N(S(=O)(=O)c3ccccc3)c3ccccc34)c3ccccc32)cc(OC)c1 | . | -3.4 | . | . | -2.4 | -1.2
CC(/C=C/c1ccc(O)cc1)=NNc1ccccc1 | . | -4.0 | . | . | -9.0 | -3.6

Assay outcomes deposited in PubChem BioAssay by several laboratories.
